Inconclusive results are not listed. Unmarked numbers belong to inactive results. Activity calls are given as the source filed them. Calls follow the shape of the dose curve; as a rule, active = well fitted cell-killing curve with a large enough effect in the repeat runs; inconclusive = weak or mixed curves; inactive = flat fitted curve, though single readings scatter.
Assay: qHTS assay to identify small molecule antagonists of the estrogen related receptor (ERR) signaling pathway from Tox21 library - cell viability counter screen (AID 1224834); also: nearly all actives have a fitted effect of over 30% in size
Details: ERR reporter cells viability, CellTiter-Fluor, 17.5 h; series mostly up to 92.4 µM; viability change, negative = cytotoxic: at the top concentration
Description: National Center for Advancing Translational Sciences [NCATS]
NIH Chemical Genomics Center [NCGC]
U.S. Environmental Protection Agency [EPA]
National Institutes of Environmental Health Sciences [NIEHS]
National Toxicology Program [NTP]
U.S. Food and Drug Administration [FDA]
Estrogen related receptors (ERRs), the first orphan nuclear receptors discovered, play an important role in the control of cellular energy metabolism. ERRs are required for high-energy production in response to the environmental challenges. ERR-alpha was also identified as an adverse marker for breast cancer progression; ERR-alpha-positive tumors have a poor prognosis. To screen and to identify environmental compounds that perturb the ERR signaling pathways could provide valuable information for potential therapeutic or preventive measures in the treatment of metabolic disease. To differentiate true ERR antagonists or agonist from cytotoxic substances, the assay is multiplexed with cell viability assay.
Tox21 Assay Protocol Summary:
The ERR cells were dispensed at 2,000 cells/5 ul/well in 1536-well white plates using a Multidrop dispenser. After the assay plates were incubated at a 37 C/5% CO2 incubator for 6 hours, 23 nL of compounds dissolved in DMSO, positive and negative controls or DMSO only was transferred to the assay plate by a pin tool. The plates were incubated at 37 C for 17.5 hours. 1 ul/well of CellTiter-Fluor reagent was added into the assay plates using a Flying Reagent Dispenser. After 30-minute incubation at 37 C/5% CO2, the fluorescence intensity in the plates was measured using a ViewLux plate reader.
% is scaled to controls: 0 for no effect and ±100 for the full control effect; potency is read from the fitted curve at half-maximal effect.

Compared with `CCOP(=S)(OCC)Oc1nc(Cl)c(Cl)cc1Cl`, `Clc1cc(Cl)c(Cl)c(Cl)c1` is higher in “viability change, negative = cytotoxic” value: 5.21% for the first, 6.18% for the second.

Compared with `CCCCNP(N)(N)=S`, `CCC(Cl)CCl` (stereo not given) is higher in “viability change, negative = cytotoxic” value: -3.99% for the first, -0.973% for the second.

Compared with `CN1C(=O)C(O)N=C(c2ccccc2)c2cc(Cl)ccc21` (stereo not given), `Clc1cccc2ccccc12` is lower in “viability change, negative = cytotoxic” value: -0.0156% for the first, -0.419% for the second.

Going from `Brc1ccccc1` to `ClCc1ccccc1`, the “viability change, negative = cytotoxic” value rises from -0.56% to 0.358%.

Compared with `Nc1nc(N)nc(N)n1`, `Clc1cc(C(Cl)(Cl)Cl)cnc1Cl` is higher in “viability change, negative = cytotoxic” value: 1.62% for the first, 1.65% for the second.

First: Cl/C=C\C[N+]12CN3CN(CN(C3)C1)C2
Second: O=NN1CCNCC1
The “viability change, negative = cytotoxic” value of the first is lower: -1.64% for the first, 3.74% for the second.

First: O=C(CBr)OCc1ccccc1
Second: CC(C)(OO)c1ccccc1
The “viability change, negative = cytotoxic” value of the first is higher: 4.24% for the first, 0.186% for the second.

First: CC1(C)[C@H](C=C(Cl)Cl)[C@@H]1C(=O)O[C@@H](C#N)c1cccc(Oc2ccccc2)c1
Second: O=C(O)c1ccccc1C(=O)Nc1cccc2ccccc12
The “viability change, negative = cytotoxic” value of the first is lower: 1.7% for the first, 1.87% for the second.

Compared with `CCN(C)N=O`, `CCBr` is higher in “viability change, negative = cytotoxic” value: -1.01% for the first, 2.46% for the second.

Going from `NC(=O)CI` to `C=CC(C)=O`, the “viability change, negative = cytotoxic” value rises from 1.12% to 3.45%.

First: C=CC(=O)OC(C)(C)C
Second: CC(C)(Cl)[N+](=O)[O-]
The “viability change, negative = cytotoxic” value of the first is higher: 5.18% for the first, 0.16% for the second.

First: COCC(C)N(C(=O)CCl)c1c(C)csc1C (stereo not given)
Second: CC(=O)CCC(C)=O
The “viability change, negative = cytotoxic” value of the first is lower: -6.81% for the first, 5.73% for the second.

First: COc1nn(C(=O)NS(=O)(=O)c2ccccc2OC(F)(F)F)c(=O)n1C
Second: O=C(NC(=O)c1c(F)cccc1F)Nc1cc(Cl)c(Oc2ncc(C(F)(F)F)cc2Cl)c(Cl)c1
The “viability change, negative = cytotoxic” value of the first is higher: 0.829% for the first, -5.43% for the second.

First: [O-][Cl+]O
Second: CN(N=O)c1ccc([N+](=O)[O-])cc1
The “viability change, negative = cytotoxic” value of the first is higher: 7.49% for the first, -9.2% for the second.

Compared with `CCCCCCCCCCOC(=O)c1ccccc1C(=O)OCCCCCCCCCC`, `CC(C)O.CC(C)O.OCCN(CCO)CCO.OCCN(CCO)CCO.[Ti]` is higher in “viability change, negative = cytotoxic” value: -0.698% for the first, 3.24% for the second.

Compared with `C[C@@H]1CC[C@H]2[C@@H](C)C(=O)O[C@@H]3O[C@@]4(C)CC[C@@H]1[C@]32OO4`, `CC(=O)[C@H]1CC[C@H]2[C@@H]3CC[C@H]4C[C@](C)(O)CC[C@]4(C)[C@H]3CC[C@]12C` is higher in “viability change, negative = cytotoxic” value: -3.11% [at 42.5 µM] for the first, 1.98% [at 42.5 µM] for the second.

First: CN1C(=O)NC(=O)C(C)(C2=CCCCC2)C1=O (stereo not given)
Second: C=CCN1CC[C@]23c4c5ccc(O)c4O[C@H]2C(=O)CC[C@@]3(O)[C@H]1C5
The “viability change, negative = cytotoxic” value of the first is higher: -2.68% [at 42.5 µM] for the first, -5.27% [at 42.5 µM] for the second.

Going from `O=[Se]=O` to `c1ccc(C2CC2)c(OCC2=NCCN2)c1`, the “viability change, negative = cytotoxic” value rises from -12.4% [at 42.5 µM] to 3.95% [at 42.5 µM].

In the case of `CCCCOC(=O)c1ccccc1C(=O)OCc1ccccc1`, the Potency is reported as “inactive”.
In the case of `[CH3][Sn]([CH3])([Cl])[Cl]`, the Potency is reported as 62.1 µM (active).
For `Brc1ccc(Oc2ccccc2)cc1`, the Potency was “inactive”.
In the case of `O=C(N[C@H](c1ccccc1)[C@@H]1CN2CCC1CC2)c1c(Cl)ccc(C(F)(F)F)c1Cl`, the Potency is reported as 49.3 µM (active).
